# Measurements: PubChem BioAssay (NCI)
# This is part of a sample that, as a whole, favours compounds with a hit. Of some 79,000 tested, about 15% had one in any assay. Values without a mark were called inactive. Activity calls are given as the source filed them. Cut-off read from the data, not from the text of the source: active = growth inhibition above about 70%; inactive = the rest.
# Columns and labels:
# [1] = NCI Yeast Anticancer Drug Screen. Data for the mec2-1 strain (AID 157); details: S. cerevisiae mec2-1 strain, active compounds read high
# How it was run: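 Growth inhibition is read against vehicle-treated controls after compound exposure of the mec2-1 yeast strain, which is defective in DNA damage repair or cell cycle control.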
# [2] = NCI Yeast Anticancer Drug Screen. Data for the rad14 strain (AID 159);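 note: 0% = growth of vehicle-treated control cultures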; details: S. cerevisiae rad14 strain growth inhibition, active compounds read high
# How it was run: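 Readout: yeast growth inhibition, referenced to vehicle-only cultures. Strain bears a defined alteration in DNA damage repair.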
# [3] = NCI Yeast Anticancer Drug Screen. Data for the sgs1 mgt1 strain (AID 161);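 note: 0% = growth of cultures given vehicle only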; details: S. cerevisiae sgs1 mgt1 strain, active compounds read high
# How it was run: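 Yeast cells carrying a defined DNA-repair defect were exposed to test compounds. Growth inhibition was measured relative to vehicle-treated controls.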
# [4] = NCI Yeast Anticancer Drug Screen. Data for the CLN2oe strain (AID 163);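 note: 0% = growth of vehicle-only control cultures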; details: S. cerevisiae CLN2oe strain, active compounds read high
# How it was run: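 Compound-treated yeast; growth vs vehicle ctrl = % inhibition. Genetically altered strain (cell-cycle control).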
# [5] = NCI Yeast Anticancer Drug Screen. Data for the cln2 rad14 strain (AID 165);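 note: 0% = growth equal to vehicle treated cultures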; details: S. cerevisiae cln2 rad14 strain, active compounds read high
# How it was run: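 Growth inhibition, relative to vehicle-treated controls, is the read-out. The test organism is a yeast strain with defined genetic alterations, cln2 rad14.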
# [6] = NCI Yeast Anticancer Drug Screen. Data for the bub3 strain (AID 167); details: S. cerevisiae bub3 mutant strain, active compounds read high
# How it was run: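 Part of a panel of yeast mutants defective in DNA damage repair or cell cycle regulation. Each strain is grown with compound, and inhibition is calculated relative to solvent-treated cultures.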
# [7] = NCI Yeast Anticancer Drug Screen. Data for the wt2 strain (AID 169);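 note: 0% = growth of vehicle-treated yeast cultures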; details: S. cerevisiae wt2 strain growth inhibition, active compounds read high
# How it was run: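 Compound exposure of yeast; growth compared with vehicle controls; inhibition reported.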
# [8] = NCI Yeast Anticancer Drug Screen. Data for the mlh1 strain (AID 171);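 note: 0% = growth of vehicle-treated control cultures of the same strain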; details: S. cerevisiae mlh1 strain growth inhibition, active compounds read high
# How it was run: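 Compounds are applied to a genetically altered yeast strain, and its growth is compared with that of vehicle-treated cultures to give percent inhibition.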
# [9] = NCI Yeast Anticancer Drug Screen. Data for the sgs1 strain (AID 173);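 note: 0% = growth of vehicle-only control cultures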; details: S. cerevisiae sgs1 mutant, active compounds read high
# How it was run: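 Compounds applied to genetically altered yeast; growth compared with vehicle-treated cultures to give % inhibition.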
# [10] = NCI Yeast Anticancer Drug Screen. Data for the mlh1 rad18 strain (AID 175); details: S. cerevisiae mlh1 rad18 strain growth inhibition, active compounds read high
# How it was run: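 Cells of a genetically altered yeast strain, deficient in DNA damage repair, were treated with compound. Their growth was then compared with that of vehicle-treated cultures to give inhibition.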
# [11] = NCI Yeast Anticancer Drug Screen. Data for the rad18 strain (AID 177); details: S. cerevisiae rad18 mutant growth inhibition, active compounds read high
# How it was run: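 Compounds are applied to a repair-deficient yeast strain, and growth is compared with that of vehicle-treated cultures to give percent inhibition.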
# [12] = NCI Yeast Anticancer Drug Screen. Data for the rad52 strain (AID 147);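 note: 0% = growth of vehicle-treated control cultures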; details: S. cerevisiae rad52 mutant growth inhibition, active compounds read high
# How it was run: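 DNA repair-defective yeast; compound exposure; growth scored against vehicle controls.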
# [13] = NCI Yeast Anticancer Drug Screen. Data for the wt1 strain (AID 149);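 note: 0% = growth of vehicle-treated wt1 cultures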; details: S. cerevisiae wt1 strain (SPY 50644) growth inhibition, active compounds read high
# How it was run: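 The wt1 strain was treated with compounds, and growth was compared with vehicle-treated cultures to give inhibition.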
# [14] = NCI Yeast Anticancer Drug Screen. Data for the rad50EPP+ strain (AID 151);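 note: 0% = growth of vehicle-treated control cultures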; details: S. cerevisiae rad50 mutant strain, active compounds read high
# How it was run: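 rad50EPP+ yeast treated with test compounds. Readout: growth vs vehicle control.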
# [15] = NCI Yeast Anticancer Drug Screen. Data for the mgt1 strain (AID 153); details: S. cerevisiae mgt1 mutant growth inhibition, active compounds read high
# How it was run: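 Growth inhibition relative to vehicle controls was scored for the mgt1 yeast strain after compound exposure.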
# [16] = NCI Yeast Anticancer Drug Screen. Data for the rad50 strain (AID 155);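 note: 0% = growth of vehicle-only cultures of the same strain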; details: S. cerevisiae rad50 strain growth inhibition, active compounds read high
# How it was run: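 Cells are treated with compound, grown, and their growth is then scored against vehicle-only cultures of the same repair-deficient yeast strain.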
# [17] = at 5.0 µM (retest, dose inferred, filed as 0.5)
# [18] = at 50.0 µM (retest, dose inferred, filed as 5.0)
smiles,measurement,setting,value
COc1ccc(N=N/C(=N\NC(=O)c2cc(Br)ccc2O)c2ccc(N(CCC#N)CCC#N)cc2OC)cc1,growth inhibition,[1]; [17],22%
same,growth inhibition,[1]; at 11.0 µM,-8%
same,growth inhibition,[1]; at 33.0 µM,13%
same,growth inhibition,[1]; [18],24%
same,growth inhibition,[1]; at 50.0 µM,43.4%
same,growth inhibition,[1]; at 100.0 µM,31%
same,growth inhibition,[2]; at 1.2 µM,33%
same,growth inhibition,[2]; at 3.7 µM,26%
same,growth inhibition,[2]; at 11.0 µM,21%
same,growth inhibition,[2]; at 33.0 µM,3%
same,growth inhibition,[2]; at 100.0 µM,45%
same,growth inhibition,[3]; [17],-8%
same,growth inhibition,[3]; [18],69%
same,growth inhibition,[3]; at 50.0 µM,8.9%
same,growth inhibition,[4]; at 1.2 µM,11%
same,growth inhibition,[4]; at 3.7 µM,14%
same,growth inhibition,[4]; at 11.0 µM,24%
same,growth inhibition,[4]; at 33.0 µM,33%
same,growth inhibition,[4]; at 100.0 µM,28%
same,growth inhibition,[5]; [17],-4%
same,growth inhibition,[5]; [18],32%
same,growth inhibition,[5]; at 50.0 µM,30.9%
same,growth inhibition,[6]; at 1.2 µM,28%
same,growth inhibition,[6]; at 3.7 µM,14%
same,growth inhibition,[6]; [17],19%
same,growth inhibition,[6]; at 11.0 µM,16%
same,growth inhibition,[6]; at 33.0 µM,49%
same,growth inhibition,[6]; [18],69%
same,growth inhibition,[6]; at 50.0 µM,43.4%
same,growth inhibition,[6]; at 100.0 µM,68%
same,growth inhibition,[7]; at 1.2 µM,-20%
same,growth inhibition,[7]; at 3.7 µM,-11%
same,growth inhibition,[7]; at 11.0 µM,-15%
same,growth inhibition,[7]; at 33.0 µM,-9%
same,growth inhibition,[7]; at 100.0 µM,65%
same,growth inhibition,[8]; at 1.2 µM,33%
same,growth inhibition,[8]; at 3.7 µM,35%
same,growth inhibition,[8]; at 11.0 µM,24%
same,growth inhibition,[8]; at 33.0 µM,46%
same,growth inhibition,[8]; at 100.0 µM,69%
same,growth inhibition,[9]; at 1.2 µM,34%
same,growth inhibition,[9]; at 3.7 µM,37%
same,growth inhibition,[9]; at 11.0 µM,33%
same,growth inhibition,[9]; at 33.0 µM,42%
same,growth inhibition,[9]; at 100.0 µM,71% (active)
same,growth inhibition,[10]; [17],20%
same,growth inhibition,[10]; [18],26%
same,growth inhibition,[10]; at 50.0 µM,65.4%
same,growth inhibition,[11]; at 1.2 µM,14%
same,growth inhibition,[11]; at 3.7 µM,20%
same,growth inhibition,[11]; at 11.0 µM,18%
same,growth inhibition,[11]; at 33.0 µM,33%
same,growth inhibition,[11]; at 100.0 µM,49%
O=C(NC(=S)Nc1ccccn1)c1ccccc1,growth inhibition,[12]; at 1.2 µM,-30%
same,growth inhibition,[12]; at 3.7 µM,-43%
same,growth inhibition,[12]; at 11.0 µM,-35%
same,growth inhibition,[12]; at 33.0 µM,-28%
same,growth inhibition,[12]; at 100.0 µM,-22%
same,growth inhibition,[13]; at 1.2 µM,-26%
same,growth inhibition,[13]; at 3.7 µM,-36%
same,growth inhibition,[13]; at 11.0 µM,-32%
same,growth inhibition,[13]; at 33.0 µM,-19%
same,growth inhibition,[13]; at 100.0 µM,-24%
same,growth inhibition,[14]; at 1.2 µM,-30%
same,growth inhibition,[14]; at 3.7 µM,-51%
same,growth inhibition,[14]; at 11.0 µM,-69%
same,growth inhibition,[14]; at 33.0 µM,-53%
same,growth inhibition,[14]; at 100.0 µM,25%
same,growth inhibition,[15]; at 1.2 µM,-62%
same,growth inhibition,[15]; at 3.7 µM,-40%
same,growth inhibition,[15]; at 11.0 µM,-58%
same,growth inhibition,[15]; at 33.0 µM,-41%
same,growth inhibition,[15]; at 100.0 µM,-22%
same,growth inhibition,[16]; at 1.2 µM,-12%
same,growth inhibition,[16]; at 3.7 µM,-9%
same,growth inhibition,[16]; [17],97% (active)
same,growth inhibition,[16]; at 11.0 µM,-19%
same,growth inhibition,[16]; at 33.0 µM,-30%
same,growth inhibition,[16]; [18],100% (active)
same,growth inhibition,[16]; at 50.0 µM,28.7%
same,growth inhibition,[16]; at 100.0 µM,-14%
same,growth inhibition,[1]; at 1.2 µM,-73%
same,growth inhibition,[1]; at 3.7 µM,-55%
same,growth inhibition,[1]; [17],100% (active)
same,growth inhibition,[1]; at 11.0 µM,-51%
same,growth inhibition,[1]; at 33.0 µM,-54%
same,growth inhibition,[1]; [18],100% (active)
same,growth inhibition,[1]; at 50.0 µM,25.1%
same,growth inhibition,[1]; at 100.0 µM,-50%
same,growth inhibition,[2]; at 1.2 µM,-30%
same,growth inhibition,[2]; at 3.7 µM,-20%
same,growth inhibition,[2]; at 11.0 µM,-19%
same,growth inhibition,[2]; at 33.0 µM,-21%
same,growth inhibition,[2]; at 100.0 µM,-23%
same,growth inhibition,[3]; [17],-21%
same,growth inhibition,[3]; [18],50%
same,growth inhibition,[3]; at 50.0 µM,60.5%
same,growth inhibition,[4]; at 1.2 µM,-4%
same,growth inhibition,[4]; at 3.7 µM,-15%
same,growth inhibition,[4]; at 11.0 µM,-11%
same,growth inhibition,[4]; at 33.0 µM,-23%
same,growth inhibition,[4]; at 100.0 µM,-15%
same,growth inhibition,[5]; [17],36%
same,growth inhibition,[5]; [18],10%
same,growth inhibition,[5]; at 50.0 µM,-9.05%
same,growth inhibition,[6]; at 1.2 µM,-19%
same,growth inhibition,[6]; at 3.7 µM,-22%
same,growth inhibition,[6]; [17],13%
same,growth inhibition,[6]; at 11.0 µM,-13%
same,growth inhibition,[6]; at 33.0 µM,5%
same,growth inhibition,[6]; [18],57%
same,growth inhibition,[6]; at 50.0 µM,63%
same,growth inhibition,[6]; at 100.0 µM,19%
same,growth inhibition,[7]; at 1.2 µM,-32%
same,growth inhibition,[7]; at 3.7 µM,-32%
same,growth inhibition,[7]; at 11.0 µM,-38%
same,growth inhibition,[7]; at 33.0 µM,-27%
same,growth inhibition,[7]; at 100.0 µM,-20%
same,growth inhibition,[8]; at 1.2 µM,-38%
same,growth inhibition,[8]; at 3.7 µM,-34%
same,growth inhibition,[8]; at 11.0 µM,-26%
same,growth inhibition,[8]; at 33.0 µM,-40%
same,growth inhibition,[8]; at 100.0 µM,-37%
same,growth inhibition,[9]; at 1.2 µM,-54%
same,growth inhibition,[9]; at 3.7 µM,-71%
same,growth inhibition,[9]; at 11.0 µM,-47%
same,growth inhibition,[9]; at 33.0 µM,-36%
same,growth inhibition,[9]; at 100.0 µM,-31%
same,growth inhibition,[10]; [17],100% (active)
same,growth inhibition,[10]; [18],100% (active)
same,growth inhibition,[10]; at 50.0 µM,19.2%
same,growth inhibition,[11]; at 1.2 µM,-60%
same,growth inhibition,[11]; at 3.7 µM,-56%
same,growth inhibition,[11]; at 11.0 µM,-29%
same,growth inhibition,[11]; at 33.0 µM,-38%
same,growth inhibition,[11]; at 100.0 µM,-43%
